Screening results (PubChem)
Sampled rows, rich in hits. Any-hit rate of the full collection: about 4.8%.
IL-1B inflam inh = inhibitors of inflammasome signaling (IL-1 beta secretion); activity change, % at 57.5 µM; THP-1 LPS/ATP IL-1B secretion, AlphaLISA, 16 h; stronger effect = lower value; 360,000 tested, 4.7% active; in the data active means activity change below about -50%; inconclusive means mostly about -30% to -49%
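THP-1 cells pretreated 1 hr with compounds (up to 57.5 uM final), then stimulated with LPS (250 ng/mL final) plus ATP (1.25 mM final); secreted IL-1B measured by AlphaLISA after 16 hr, decreased signal indicating inhibition.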
ATXN2 expr inh = inhibitors of ATXN2 expression. AID 1745845. 360,000 tested, 0.72% active. HEK-293 ATXN2-luciferase reporter, luminescence, 24 h. Potency, µM (doses to about 57 µM), usual class: inhibitors; further: nearly all actives have a fitted effect of over 55% in size
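ATXN2-luciferase reporter cells (luciferase flanked by upstream and downstream ATXN2 gene portions) were treated 24 h at 37 °C with compounds at up to 57 uM. SteadyGlo luminescence gave expression; GF-AFC fluorescence gave viability.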
USP1-UAF1 inh = USP1/UAF1 (human) deubiquitinase inhibition; 390,000 tested, 0.23% active; recombinant USP1/UAF1, Ub-Rhodamine cleavage fluorescence; O94782; Potency, µM (series often up to 57.1 µM), most hits filed as inhibitors; further: nearly all actives have a fitted effect of over 60% in size
Target sequence (O94782 whole entry, looked up): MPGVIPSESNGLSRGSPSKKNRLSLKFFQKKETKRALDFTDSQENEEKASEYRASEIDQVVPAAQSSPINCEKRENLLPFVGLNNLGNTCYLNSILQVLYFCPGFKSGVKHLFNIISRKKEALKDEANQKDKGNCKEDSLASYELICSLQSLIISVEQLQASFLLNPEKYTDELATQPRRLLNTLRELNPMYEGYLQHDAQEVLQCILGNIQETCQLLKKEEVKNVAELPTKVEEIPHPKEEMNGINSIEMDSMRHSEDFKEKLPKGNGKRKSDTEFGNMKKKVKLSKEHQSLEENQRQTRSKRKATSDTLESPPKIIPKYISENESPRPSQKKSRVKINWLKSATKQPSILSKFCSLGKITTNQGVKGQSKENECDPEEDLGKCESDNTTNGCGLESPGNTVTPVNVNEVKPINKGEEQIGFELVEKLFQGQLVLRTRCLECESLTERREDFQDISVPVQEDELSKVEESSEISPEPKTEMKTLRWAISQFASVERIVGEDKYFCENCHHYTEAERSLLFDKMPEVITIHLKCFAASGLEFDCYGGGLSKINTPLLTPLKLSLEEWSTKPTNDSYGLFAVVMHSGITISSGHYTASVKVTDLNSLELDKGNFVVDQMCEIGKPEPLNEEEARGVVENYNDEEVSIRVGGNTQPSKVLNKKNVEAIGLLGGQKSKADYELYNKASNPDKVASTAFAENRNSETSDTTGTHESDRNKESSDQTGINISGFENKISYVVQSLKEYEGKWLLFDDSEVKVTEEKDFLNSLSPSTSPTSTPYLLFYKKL
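Step one: compound is pinned into 1nM USP1/UAF1 in HEPES pH 7.8 buffer with TCEP. Step two: 15 min room-temperature incubation. Step three: Ub-Rho (150nM final) starts cleavage, tracked by fluorescence over six one-minute reads.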
USP2a block = USP2a (human) protease inhibition; 330,000 tested, 0.01% active; USP2 core, Ub-CHOP2 coupled fluorogenic reporter, 485/531; Potency, µM (series often up to 38.3 µM), most hits filed as inhibitors; O75604
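USP2 core (10nM final) preincubated 30min RT with compound in 20mM Tris-HCl pH 8.0, 2mM CaCl2, 2mM beta-mercaptoethanol, 0.05% CHAPS; 25nM Ub-CHOP2 plus 25nM reporter substrate added, fluorescence (Ex485/Em531) read after 60min.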
ATXN viability = cell viability loss in ATXN counter-screen. S2 cells (HEK-293 line with an ATXN2-luciferase reporter) viability, CellTiter-Fluor protease fluorescence, 24 h. 400,000 tested, 0.49% active. Potency, µM (doses to about 56.7 µM), most hits filed as cytotoxic. AID 651635; further: nearly all actives have a fitted effect of over 40% in size
Large screens that a line does not name were inactive. Unless noted, the call rests on the fitted dose curve; in most records, active means well fitted curve in the direction sought with a large enough effect; inconclusive means small, poorly fitted or top-dose-only effect, or another doubt; inactive means no such curve, though single readings can be large; an effect the other way counts as inactive or inconclusive.

Cc1ccc(C(=O)NNC(=O)CCCN2C(=O)/C(=C/c3ccccc3Cl)SC2=S)cc1	IL-1B inflam inh -107, ATXN2 expr inh inconclusive
CC(=O)Oc1ccccc1/C=C/c1ccc2ccccc2[n+]1C	IL-1B inflam inh -57, ATXN viability inconclusive (no result: ATXN2 expr inh)
CCOC(=O)c1sc(N(Cc2ccccc2)C(=O)COC(=O)c2ccccc2O)nc1C	none
C[C@@H]1O[C@@H](O[C@@H]2C(=O)c3c(O)cc(O)cc3O[C@H]2c2ccc(O)c(O)c2)[C@H](O)[C@H](O)[C@H]1O	none
O=C(Nc1ccc2c(c1)N(C1CCCC1)C(=O)c1ccccc1S2)c1ccc(F)cc1	none (no result: IL-1B inflam inh, USP2a block)
Nc1cc2c(cc1N)-c1ccccc1C2	IL-1B inflam inh -52, USP1-UAF1 inh inconclusive (no result: USP2a block)
COc1cccc2sc3ccc(NCCC4CCCN4C)cc3c(=O)c12 (centres undefined)	IL-1B inflam inh -69.7, ATXN viability inconclusive
O=c1[nH][nH]c2c(N=Cc3ccccc3O)ccc(F)c12	USP1-UAF1 inh 28.2µM
Cc1ccc(S(=O)(=O)NCC(=O)NCC(=O)N(C)Cc2ccc3ccccc3c2)cc1C	IL-1B inflam inh -52.0, ATXN2 expr inh inconclusive
CCOc1cccc(C(=O)NC(=S)Nc2cccc(C)c2)c1	IL-1B inflam inh inconclusive
Fc1ccc(CNc2nc(-c3ccccc3)nc3ccccc23)cc1	IL-1B inflam inh -62, USP1-UAF1 inh inconclusive
CCOC(=O)c1c(-c2ccc(-c3ccccc3)cc2)csc1NC(=O)CCN1CCOCC1	IL-1B inflam inh -50
CCCC(=O)N1CCN(c2ccc(NC(=O)c3cc4ccccc4o3)cc2)CC1	IL-1B inflam inh -56, ATXN2 expr inh inconclusive
Nc1[nH]n(-c2ccccc2)c(=O)c1N=Nc1ccc2c(c1)OCCO2	IL-1B inflam inh -73, ATXN viability inconclusive
C[C@H]1CN([C@@H](C)CO)C(=O)c2cccc(NC(=O)Nc3ccc(C(F)(F)F)cc3)c2O[C@@H]1CN(C)Cc1ccc(Cl)c(Cl)c1	USP1-UAF1 inh inconclusive, ATXN viability 14.1µM
CCCCn1nnnc1C(c1ccnc2ccccc12)N1CCN(C/C=C/c2ccccc2)CC1 (centres undefined)	ATXN viability inconclusive (no result: USP1-UAF1 inh, USP2a block)
Cc1coc2c1C(=O)C(=O)c1c-2ccc2c(C)cccc12	ATXN2 expr inh inconclusive, USP1-UAF1 inh 28µM (no result: ATXN viability)
Cn1c(=O)c(=O)n(C)c2cc([N+](=O)[O-])c([N+](=O)[O-])cc21	IL-1B inflam inh -101
O=C(Cn1ncc(N2CCCC2)c(Cl)c1=O)c1ccc(Cl)cc1	ATXN viability inconclusive
CNC(=O)c1c(NC(=O)c2ccco2)sc2c1CCCC2	IL-1B inflam inh -81.1
O=C(CN1CC(=O)Nc2ccccc21)NCCc1ccc(Cl)cc1Cl	IL-1B inflam inh -102, ATXN viability inconclusive
NC(=S)N=Nc1c(O)cc(O)c2[nH]c(=O)ccc12	ATXN2 expr inh inconclusive, USP1-UAF1 inh 18µM, ATXN viability inconclusive (no result: USP2a block)
C=C(C)C1(O)OC(=O)C=C1OC (centres undefined)	IL-1B inflam inh -75.7, USP1-UAF1 inh inconclusive
O=C(NC1C=CS(=O)(=O)C1)c1sc2ccccc2c1Cl (centres undefined)	IL-1B inflam inh -97.1, ATXN2 expr inh inconclusive
C[C@H](CCC(=O)O)[C@H]1CC[C@H]2[C@H]3[C@@H](CC[C@]12C)[C@@]1(C)CC[C@@H](O)C[C@H]1C[C@@H]3O	none (no result: IL-1B inflam inh, USP1-UAF1 inh, USP2a block, ATXN viability)
Oc1ccccc1/C=N/NC(=S)NC1CC2CCC1C2 (centres undefined)	IL-1B inflam inh -78.1, ATXN viability inconclusive
COc1ccc(OC)c(C(=O)N2CCc3c(cnc(C)c3CNS(=O)(=O)N(C)C)C2)c1	none (no result: IL-1B inflam inh, ATXN2 expr inh, USP1-UAF1 inh, USP2a block)
Cc1c(N)cccc1C(F)(F)F	none (no result: IL-1B inflam inh, USP1-UAF1 inh, USP2a block)
Cc1ccc(CSCC(=O)N(C)CC(=O)Nc2c(Cl)cccc2Cl)cc1	none
O=C(c1noc2c1CCCC2)N1CCN(c2ccccc2)CC1	none
CCN(CC(=O)NC(C)(C)C)C(=O)CCl	IL-1B inflam inh -55, ATXN viability inconclusive
Cc1cccc(Nc2nnc(SCC(=O)NC3CCCc4ccccc43)s2)c1 (centres undefined)	IL-1B inflam inh -55
CC1Cc2ccccc2N1C(=O)CCS(=O)(=O)c1ccc2c(c1)NC(=O)CS2 (centres undefined)	none
Cc1ccc(C(=O)NNc2c3ccccc3nc3ccccc23)cc1	IL-1B inflam inh -98, USP1-UAF1 inh inconclusive, USP2a block inconclusive, ATXN viability inconclusive
CCCc1ccc(OC(=O)c2ccc(O)cc2Cl)cc1	IL-1B inflam inh -84
Cc1cccc(OCC(=O)NNC(=O)CCCCC(=O)NNC(=O)COc2cccc(C)c2)c1	none
CO[C@H]1[C@H](NC(=O)C(C)C)c2ccccc2C12CCN(Cc1c(C)nn(C)c1Cl)CC2	none (no result: IL-1B inflam inh, ATXN2 expr inh, USP1-UAF1 inh, USP2a block)
Cc1cc(NC(=O)CSCC(=O)Nc2cc(Cl)ccc2N2CCN(C)CC2)no1	none (no result: ATXN2 expr inh)
COC(=O)c1ccccc1NC(=O)c1nc(S(=O)(=O)Cc2ccccc2F)ncc1Cl	none (no result: IL-1B inflam inh, USP2a block)
O=C(Nc1ccccc1N1CCN(C(=O)c2ccccc2)CC1)c1ccc([N+](=O)[O-])o1	none
COC(=O)[C@]12CCCCC=C1N(Cc1cccc3ccccc13)C(=O)[C@H](CC(=O)NCCc1ccccc1OC)C2	ATXN2 expr inh inconclusive, ATXN viability inconclusive (no result: USP1-UAF1 inh, USP2a block)
CN(C)CCCN(C(=O)c1ccc(C(=O)c2ccccc2)cc1)c1nc2cc3c(cc2s1)OCCO3	IL-1B inflam inh -64
CN1CCN(C(c2cccc(C(F)(F)F)c2)c2nnnn2Cc2ccccc2)CC1 (centres undefined)	IL-1B inflam inh -54
Cc1cccc(C)c1-c1ccc(CN2C(CC(C)C)C(=O)N(Cc3cn(CCO)nn3)CCS2(=O)=O)cc1 (centres undefined)	IL-1B inflam inh -56.7, ATXN2 expr inh 28.2µM, ATXN viability 31.6µM (no result: USP2a block)
COc1cc(C(=O)Nc2ccc(Cl)c(C(F)(F)F)c2)cc(OC)c1OC	IL-1B inflam inh -84
Cc1nc2c(-c3ccc(Cl)cc3)cnn2c(N)c1-c1ccc(F)cc1	IL-1B inflam inh inconclusive (no result: ATXN2 expr inh)
O=C1NC(=O)C2(Br)Nc3ccc(Br)cc3C(=O)C2N1 (centres undefined)	none (no result: USP2a block)
CCCCCCCC(=O)[O-].CCCCCCCC(=O)[O-].[Zn+2]	none (no result: IL-1B inflam inh, USP1-UAF1 inh, USP2a block)
CCOC(=O)c1sc(NC(=O)c2cccnc2)c(C#N)c1C	none
